# Assay results from PubChem BioAssay AID953 (National Center for Advancing Translational Sciences (NCATS), 2007).
# This is one part of the list. Records with an inconclusive call do not appear. The source made the active and inactive calls. The call rests on the fitted dose curve; in most records, active means well fitted curve in the direction sought with a large enough effect; inconclusive means small, poorly fitted or top-dose-only effect, or effect the other way, or another doubt; inactive means no such curve, though single readings can be large or run the other way.
# Experiment: Confirmation Concentration-Response Assay for Agonists of the Thyroid Stimulating Hormone Receptor: Activators of Intracellular cAMP Concentrations in Parental HEK 293
# Conditions: parental HEK293 CNG biosensor, cAMP membrane potential fluorescence; series mostly up to 32.9 µM; activity change, negative = inhibition: at the top concentration
# Source text: NIH Chemical Genomics Center [NCGC] NIH Molecular Libraries Screening Centers Network [MLSCN] MLSCN Grant: 1 X01 MH080680-01 PI Name: Dr. Marvin Gershengorn NCGC Assay Overview: This cell based assay utilized a cyclic nucleotide gated ion channel (CNG) as a biosensor for cAMP induction. HEK 293 cells stably expressing the modified CNG were purchased from BD biosciences (http://www.atto.com/products/actone/features_benefits.shtml) . Stimulation of cAMP production causes the CNG to open and subsequent membrane depolarization to occur. A fluorescent membrane potential dye (BD biosciences) was utilized to detect cAMP stimulation in cells. The cells were maintained in DMEM medium (Invitrogen) containing 10 % FBS (Hyclone), 100 units/ml Penicillin, 100 ug/ml Streptomycin (Invitrogen), and 250 ug/ml Geneticin (Invitrogen) and 1 ug/ml Puromycin (Invitrogen) at 37C in 5% CO2. This assay was used as a counterscreen to "Confirmation Concentration-Response Assay for Agonists of the Thyroid Stimulating Hormone Receptor", to control for compounds signaling through endogenous receptors and other targets of HEK 293 cells.
# NCGC Assay Protocol Summary: High Throughput Screening. Freshly passaged cells were dispensed into 1536-well assay plates at 4 ul/well in DMEM containing phenol red (Invitrogen), 10% FCS (Hyclone), and 100 units/ml Penicillin, 100 ug/ml Streptomycin (Invitrogen) and incubated at 37 C with 5% CO2 for 20 to 36 hrs before the robotic screening. The screen was initiated by addition of 4 ul/well membrane potential dye containing 100 uM RO 20-1724 (Sigma Aldrich), followed by 60 min incubation at room temperature to allow for dye equilibration across the cell membrane. 23 nl/well compound or control was then added to the assay plates, which were incubated for additional 30 min before reading a Envision fluorescence plate reader (Perkin Elmer) in bottom-read mode for fluorescence intensity (emission at 590 nm). Keywords: cAMP, CNG Ion Channel, quantitative high throughput screening, qHTS, HTS, probe identification, CNG, cAMP, cyclic nucleotide gated ion channel PubChem
row,SMILES,"activity change, negative = inhibition"
1,C=CCn1c(COc2ccccc2F)nnc1SCC(=O)N1CC(=O)Nc2ccccc21,-6.56% [at 25.6 µM] (inactive)
2,Cc1ccc(Nc2nc(CSc3nnnn3-c3ccccc3)cc(=O)[nH]2)cc1,-123% [at 25.6 µM] (inactive)
3,CCOC(=O)c1cnc(-n2nc(C)cc2C)nc1-n1nc(C)cc1C,-6.3% (inactive)
4,CCOC(=O)CSc1nnc(NC(=O)c2cccc(S(=O)(=O)N3CCCCC3)c2)s1,-6.14% [at 25.6 µM] (inactive)
5,O=C(COC(=O)C12CC3CC(CC(C3)C1)C2)NCc1ccco1,-5.29% (inactive)
6,O=C(CN1C(=O)NC2(CCCCC2)C1=O)NCCC1=CCCCC1,-9.98% (inactive)
